In the library only some 7.3% were active in any assay of this set; here they are far more common.
p53 reactivator: qHTS assay for re-activators of p53 using a Luc reporter. AID 504706, 2011. H1299 p53-A138V BP100-luciferase reporter, luminescence, 24 h. Potency, µM (titrated, usually from 92.2 µM), usual class: activators. actives 0.063% (n = 320,000); also: nearly all actives have a fitted effect of over 45% in size
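p53-null H1299 cells stably carrying temperature-sensitive p53-A138V and a BP100-luciferase reporter were pinned with compounds (4-point, 1:5 series) and held 24 hrs at 37 deg C. Luminescence was read 10 min after detection reagent.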
SMN2 splice up: qHTS Assay for Enhancers of SMN2 Splice Variant Expression; Potency, µM (titrated, usually from 46.1 µM), actives largely listed as activators; HEK293 SMN2-luciferase splicing reporter, luminescence, 30-36 h; actives 2.8% (n = 210,000); also: nearly all actives have a fitted effect of over 55% in size
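HEK293 cells carry an SMN2 […]–luciferase reporter in which exon 7 inclusion puts luciferase in frame. Cells were plated 10-12 h before compound addition, then incubated 30-36 h at 37C. ONE-Glo luminescence was read; sodium butyrate at 4.5 mM final served as control.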
FLuc modulator: qHTS profiling assay for firefly luciferase inhibitor/activator using purifed enzyme and Km concentrations of substrates (counterscreen for miR-21 project); actives 6.9% (n = 360,000); AID 588342, 2011; Luciferin 4-monooxygenase (Photinus pyralis), P08659; purified FLuc, Km substrates, luminescence inhibition; Potency, µM (series often up to 57.5 µM), usual class: inhibitors; also: nearly all actives have a fitted effect of over 55% in size
Target sequence (P08659 whole entry, looked up): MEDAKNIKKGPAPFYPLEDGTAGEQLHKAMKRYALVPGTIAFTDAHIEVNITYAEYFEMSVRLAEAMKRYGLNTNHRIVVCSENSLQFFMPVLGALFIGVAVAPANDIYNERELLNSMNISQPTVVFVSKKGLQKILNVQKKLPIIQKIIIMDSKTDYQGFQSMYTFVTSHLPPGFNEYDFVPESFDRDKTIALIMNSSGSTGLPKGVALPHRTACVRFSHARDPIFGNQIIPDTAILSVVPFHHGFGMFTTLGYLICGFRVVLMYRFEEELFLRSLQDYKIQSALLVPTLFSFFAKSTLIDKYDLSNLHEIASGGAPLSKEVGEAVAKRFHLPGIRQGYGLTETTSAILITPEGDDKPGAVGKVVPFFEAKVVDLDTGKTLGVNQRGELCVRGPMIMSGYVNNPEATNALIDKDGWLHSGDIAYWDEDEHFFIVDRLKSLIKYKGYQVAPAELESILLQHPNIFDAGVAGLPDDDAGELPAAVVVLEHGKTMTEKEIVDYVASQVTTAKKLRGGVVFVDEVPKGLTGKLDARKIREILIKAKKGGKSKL
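Purified P. pyralis luciferase, 10 nM final, with Km-level 10 uM D-luciferin and 10 uM ATP in 50 mM Tris acetate pH 7.5, 10 mM Mg acetate, 0.01% Tween-20, 0.05% BSA; 6-point qHTS titration about 60 µM downward; luminescence read.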
NPC1 prom act: qHTS Assay for NPC1 Promoter Activators; Huh7 NPC1 promoter luciferase reporter, 24 h; Potency, µM (series often up to 9.22 µM), usual class: activators; actives 2.4% (n = 320,000); also: nearly all actives have a fitted effect of over 60% in size
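Huh7 cells stably carrying NPC1 promoter–luciferase, plated in Opti-MEM with 10% FBS for 2 h, were exposed to compound in DMSO for 24 h at 37 °C; luciferase reagent was added for 10 min and luminescence read.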
Rab9 prom act: qHTS Assay for Rab9 Promoter Activators | Huh7 Rab9 promoter-luciferase reporter, luminescence, 24 h | Potency, µM (highest dose often 9.22 µM), usual class: activators | actives 2.8% (n = 320,000) | AID 485297, 2010; also: nearly all actives have a fitted effect of over 60% in size
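Huh7 cells stably carrying Rab9 promoter–luciferase reporter, plated 1500 cells/well, compound added after 2 h and incubated 24 h at 37 °C; luciferase luminescence then read after 10 min with detection reagent.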
ELG1 genotox: qHTS screen for small molecules that induce genotoxicity in human embryonic kidney (HEK293T) cells expressing luciferase-tagged ELG1; AID 504466, 2011; Potency, µM (series often up to 46 µM), usual class: activators; HEK293T ELG1-luciferase reporter, luminescence, 16 h; actives 1.3% (n = 330,000); also: nearly all actives have a fitted effect of over 60% in size
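Quantitative HTS format in 1536-well plates. HEK293T ELG1-luciferase reporter cells receive test compound and are incubated 16 hr at 37 °C, 5% CO2; ONE-Glo added, 30 min room temperature, then luminescence read.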
Hits are given with their value; n = inactive; u = inconclusive; x = no result shown; [ ] = remark or other dose. Calls follow the shape of the dose curve; as a rule, active = well fitted curve in the direction sought with a large enough effect; inconclusive = small, poorly fitted or top-dose-only effect, or another doubt; inactive = no such curve, though single readings can be large; an effect the other way counts as inactive or inconclusive.

SMILES	p53 reactivator	SMN2 splice up	FLuc modulator	NPC1 prom act	Rab9 prom act	ELG1 genotox
c1ccc(-c2csc(Nc3cccnc3)n2)cc1	n	x	11µM	u	2.8µM	u
O=C1/C(=C\c2cccnc2)Sc2ccccc21	n	n	6.7µM	n	n	u
COc1ccccc1/C=N/NC(=O)c1cccc(NC(=O)c2ccccc2Cl)c1	n	n	u	n	n	n
O=C(Cn1cc(SCc2ccc(C(F)(F)F)cc2)c2ccccc21)N1CCCCCC1	x	x	n	x	x	x
CN(C)c1ccc(C(=O)Nc2nc3c(s2)CCCC3)cc1	u	0.63µM	0.24µM	0.45µM	0.32µM	u
O=C(NC1CCCC1)c1ccc(CN2CCOCC2)cc1	n	n	n	n	n	n
C=CCOc1ccc(/C=C2\C(=N)N3N=C(S(=O)(=O)CC)SC3=NC2=O)cc1OC	n	n	9.5µM	n	n	n
CCc1ccc(NC2=NCC(c3ccccc3)S2)cc1 (configuration not stated)	n	14µM	7.6µM	u	u	u
Cc1nc(N)sc1-c1csc(Nc2ccccn2)n1	u	8.9µM	6.7µM	2.2µM	1.6µM	u
C/C(=N\Nc1nc2c(s1)CCCC2)c1ccc(Cl)cc1	n	n	19µM	n	n	u
COc1cc([N+](=O)[O-])cc(/C=N/NC(=O)c2cc(-c3ccccc3)nc3ccccc23)c1O	n	x	u	n	n	u
C=C(C)[C@@H]1CC[C@]2(C(=O)O)CC[C@]3(C)[C@H](CCC4[C@@]5(C)CC[C@H](O)C(C)(C)[C@@H]5CC[C@]43C)[C@@H]12 (some centres not stated)	x	n	x	x	x	x
COc1ccc(NC(=O)Nc2ccc3c(c2)CCC3)c(OC)c1	n	n	n	n	n	n
CC(C)Cc1nnc(NC(=O)CCC(=O)Nc2ccccc2)s1	n	x	n	n	n	n
Cc1ccc(-c2cc(C(=O)Nc3c(C)n(C)n(-c4ccccc4)c3=O)c3ccccc3n2)cc1	n	x	x	x	x	n
O=C(c1cnn(C(=O)c2cccc(S(=O)(=O)N3CCOCC3)c2)c1)c1ccccc1O	n	n	n	n	n	n
CCOC(=O)CC1=C(C(=O)OCC)C(c2ccc(C)o2)C(C#N)=C(N)O1 (configuration not stated)	n	n	n	n	n	n
O=C(O)/C=C/C(=O)Nc1nccs1	n	x	n	n	n	n
COc1ccc(-c2noc(CCCOc3ccc(Cl)cc3Cl)n2)cc1	n	n	n	n	n	u
O=C(O)c1ccc(NS(=O)(=O)c2ccsc2C(=O)O)cc1	x	n	x	x	x	x
CC(C)NC(=O)c1onc(CSc2cccc3ccccc23)c1C(=O)O	n	n	27µM	n	n	n
O=C(N/N=C/c1cc(Cl)cc([N+](=O)[O-])c1O)c1cc(-c2ccccn2)nc2ccccc12	n	x	21.3µM	n	n	n
CCOC(=O)c1c(C)nc2c(c1-c1cc(OC)ccc1OC)C(=O)c1ccccc1-2	n	n	n	n	n	n
CC(=O)c1ccc(NC(=O)N2CCc3ccccc3C2)cc1	n	22µM	u	n	u	n
CCCc1c(C)c2ccc(OCC(C)=O)cc2oc1=O	u	n	u	u	u	u
CCS(=O)(=O)C1=NN2C(=N)/C(=C\c3ccc(OC(=O)c4ccco4)c(OC)c3)C(=O)N=C2S1	n	x	u	n	n	n
COc1ccc(-c2cc(-c3ccccc3)nc(SCC(=O)Nc3nccs3)c2C#N)cc1	n	x	13.5µM	n	n	n
Cc1ccccc1C(=O)Nc1nc2nc(C)c(C)c(=O)n2[nH]1	x	n	n	x	x	x
COc1ccc(CCNc2nc(-c3sc(N)nc3C)cs2)cc1OC	n	n	u	n	n	n
